Assay results taken from PubChem BioAssay (NCATS).
Inconclusive results are not listed. A number with no mark means an inactive call. Active and inactive are the calls of the source. Calls come from the whole dose curve; as a rule, active = well fitted inhibition curve with a large enough effect; inconclusive = small, poorly fitted or top-dose-only effect; inactive = flat fitted curve, though single readings scatter.

Biological target: Voltage-gated inwardly rectifying potassium channel KCNH2 (Homo sapiens) (UniProt Q12809)
Sequence (Q12809 whole entry, looked up): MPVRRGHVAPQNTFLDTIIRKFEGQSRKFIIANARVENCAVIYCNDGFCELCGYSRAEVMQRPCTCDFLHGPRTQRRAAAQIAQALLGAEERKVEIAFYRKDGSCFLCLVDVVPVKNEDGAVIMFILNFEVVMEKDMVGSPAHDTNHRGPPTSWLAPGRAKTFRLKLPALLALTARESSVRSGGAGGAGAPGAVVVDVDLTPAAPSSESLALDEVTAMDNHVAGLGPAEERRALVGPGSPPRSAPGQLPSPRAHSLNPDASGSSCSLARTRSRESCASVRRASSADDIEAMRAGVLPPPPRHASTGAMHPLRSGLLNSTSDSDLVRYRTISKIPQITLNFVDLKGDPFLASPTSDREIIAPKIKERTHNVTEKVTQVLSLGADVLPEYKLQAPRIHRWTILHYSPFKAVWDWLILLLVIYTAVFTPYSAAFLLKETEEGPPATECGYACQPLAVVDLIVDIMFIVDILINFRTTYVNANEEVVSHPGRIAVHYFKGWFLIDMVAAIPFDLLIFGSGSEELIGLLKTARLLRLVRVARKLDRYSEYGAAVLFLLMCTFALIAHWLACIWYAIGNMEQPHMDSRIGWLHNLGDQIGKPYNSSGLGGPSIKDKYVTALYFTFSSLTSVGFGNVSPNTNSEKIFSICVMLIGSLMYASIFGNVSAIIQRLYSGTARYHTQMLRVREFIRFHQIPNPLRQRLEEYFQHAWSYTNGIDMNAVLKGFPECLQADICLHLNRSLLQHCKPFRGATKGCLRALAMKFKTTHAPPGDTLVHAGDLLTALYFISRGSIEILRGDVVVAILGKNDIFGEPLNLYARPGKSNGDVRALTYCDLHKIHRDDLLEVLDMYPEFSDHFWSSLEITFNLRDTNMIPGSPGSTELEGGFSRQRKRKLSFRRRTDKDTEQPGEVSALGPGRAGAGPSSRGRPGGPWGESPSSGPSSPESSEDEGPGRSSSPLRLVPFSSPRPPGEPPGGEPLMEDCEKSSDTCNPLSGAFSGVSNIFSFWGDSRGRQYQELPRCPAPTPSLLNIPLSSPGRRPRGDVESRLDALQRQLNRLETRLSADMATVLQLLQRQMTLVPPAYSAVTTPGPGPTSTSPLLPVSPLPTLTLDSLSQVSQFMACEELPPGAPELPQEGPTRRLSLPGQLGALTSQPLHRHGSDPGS
Experiment: qHTS Assay for Small Molecule Inhibitors of the Human hERG Channel Activity (AID 588834);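 note: lower thallium flux fluorescence means stronger hERG block; nearly all actives have a fitted effect of over 50% in size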; for activity change, negative = inhibition: top concentration of the series differs between compounds
Settings: U2OS BacMam hERG, FluxOR thallium flux fluorescence; series mostly up to 46.1 µM; activity change, negative = inhibition: at the top concentration
Method in brief: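 U2OS cells BacMam-transduced with hERG, 2000 cells/well, compound ~10 min at 37 °C before stimulation buffer. FluxOR thallium flux fluorescence read kinetically on FDSS; decrease indicates block; AC50 from Hill fits.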
% is set by controls: 0 for no effect and ±100 for the full control effect; potency is the fitted concentration of half-maximal effect.

Structure (SMILES) | activity change, negative = inhibition | Potency
Brc1c(Br)c(Br)c2n[nH]nc2c1Br | -20.4% | 
CCCCCCCCCCCCCCCCCC(=O)NCC(COP(=O)([O-])OCC[N+](C)(C)C)OCC (centres undefined) | 17% | 
CC[C@H]1OC(=O)[C@H](C)C(=O)[C@H](C)[C@@H](O[C@@H]2O[C@H](C)C[C@H](N(C)C)[C@H]2O)[C@](C)(OC)C[C@@H](C)C(=O)[C@H](C)[C@H]2N(CCCCn3cnc(-c4cccnc4)c3)C(=O)O[C@]12C |  | inactive
O=C(/C=C/c1ccc(O)cc1)c1ccc(O)cc1O |  | 3980 nM (active)
O=C(O)CNC(=O)C(CS)Cc1ccccc1 (centres undefined) | -1.19% | 
NC(CCCP(=O)(O)O)C(=O)O (centres undefined) | 0.928% | 
Cc1ccc(O)c(N=Nc2ccccc2)n1 | -18.6% | 
O=C(/C=C/c1ccc(O)c(O)c1)OCCc1ccccc1 | -7.97% | 
CC(=O)O[C@H]1C[C@@]2(C)[C@@H](C[C@@H](O)[C@H]3[C@@]4(C)CC[C@@H](O)[C@@H](C)[C@@H]4CC[C@@]32C)/C1=C(\CCC=C(C)C)C(=O)O | 9.39% | 
CCCCC/C=C\CC(O)/C=C/c1cccc(CC(O)CCCCO)n1 (centres undefined) | -2.13% | 
Cc1ccc(C(=O)O[C@H](C(=O)O)[C@@H](OC(=O)c2ccc(C)cc2)C(=O)O)cc1 (tested in a mixture with another compound) | 5.66% | 
CC(C)NC[C@H](O)COc1cccc2[nH]ccc12 | 1.16% | 
Cn1c(=O)c2[nH]c(-c3ccccc3)nc2n(C)c1=O | 3.33% | 
COc1cc2nc(N3CCN(C(=O)OCc4ccccc4)C(C(=O)NC(C)(C)C)C3)nc(N)c2cc1OC (centres undefined) | -29.3% | 
COc1cc2c(CCNC(C)=O)c[nH]c2cc1Cl | 8.61% | 
COc1cc(NC(C)CCCN)c2ncccc2c1 (centres undefined) | -25.1% [at 20.6 µM] | 
CN(C)C(N)=NCCC[C@H](N)C(=O)O | 16.5% | 
CCCCCCCCCCCCCCCC(=O)NCC(COP(=O)([O-])OCC[N+](C)(C)C)OCC (centres undefined) | 17.8% | 
CC12C(=O)OC(=O)C1(C)C1CCC2O1 (centres undefined) | 11.1% | 
Fc1ccc(C(OCCCc2cnc[nH]2)c2ccc(F)cc2)cc1 |  | 1410 nM (active)

Structure (SMILES) | activity change, negative = inhibition | Potency
N#C/C(=C\c1ccc(O)c(O)c1)C(=O)c1ccc(O)c(O)c1 | 24.3% | 
COc1cc(C(O)CO)ccc1OS(=O)(=O)O (centres undefined) | -15.4% | 
COc1cc(OC)c(/C=C2/C(=O)Nc3ccccc32)c(OC)c1 | -1.9% | 
N#C/C(=C\c1c[nH]c2ccccc12)C(=O)c1ccc(O)c(O)c1 | 15.9% | 
O=c1[nH]c2cc([N+](=O)[O-])c([N+](=O)[O-])cc2[nH]c1=O | 12.2% | 
C#CC1(O)CC[C@H]2[C@@H]3CCC4=CCCC[C@@H]4[C@H]3CC[C@@]21C (some centres undefined) | -13.3% [at 20.6 µM] | 
OCC1O[C@H](O)C(Cl)C(O)C1O (some centres undefined) | 4.35% | 
O=C(O)CC1CCCc2ccccc2C1O (centres undefined) | 9.22% | 
CC1CN(S(=O)(=O)c2cccc3cnccc23)CCN1 (centres undefined) | 3.73% | 
O=C(Nc1cccc(C(=O)Nc2ccc(S(=O)(=O)O)c3cc(S(=O)(=O)O)cc(S(=O)(=O)O)c23)c1)Nc1cccc(C(=O)Nc2ccc(S(=O)(=O)O)c3cc(S(=O)(=O)O)cc(S(=O)(=O)O)c23)c1 | 5.5% | 
NCCSSCCN | 4.39% | 
Fc1cccc(/C=N/N=C/c2cccc(F)c2)c1 | 10.4% | 
Cc1c(C(=O)O)c(O)cc2c1C(=O)c1c(O)c([C@@H]3O[C@H](CO)[C@@H](O)[C@H](O)[C@H]3O)c(O)c(O)c1C2=O | -7.19% | 
CC(C(=O)O)c1ccc(C(=O)c2cccs2)cc1 (centres undefined) | 5.23% [at 20.6 µM] | 
NC(=O)C(=O)O | 11.1% | 
CC[C@@H](C)[C@H]1O[C@]2(CC[C@@H]1C)C[C@@H]1C[C@@H](C/C=C(\C)[C@@H](O[C@H]3C[C@H](OC)[C@@H](O[C@H]4C[C@H](OC)[C@@H](O)[C@H](C)O4)[C@H](C)O3)[C@@H](C)/C=C/C=C3\CO[C@@H]4[C@H](O)C(C)=C[C@@H](C(=O)O1)[C@]34O)O2 | 154% | 
O=C(O)CCCC[C@@H]1CCSS1 | 21.6% | 
CCCn1c(=O)c2[nH]c(-c3ccc(OCC(=O)NCCN)cc3)nc2n(CCC)c1=O | 0.294% | 
N[C@@H](CC(=O)O)C(=O)O | -0.855% | 
